Measurements published in PubChem BioAssay (NCATS).
Records with an inconclusive call do not appear. The source made the active and inactive calls. The call rests on the fitted dose curve; in most records, active means well fitted curve in the direction sought with a large enough effect; inconclusive means small, poorly fitted or top-dose-only effect, or another doubt; inactive means no such curve, though single readings can be large; an effect the other way counts as inactive or inconclusive.

Key:
[1] = Quantitative High-Throughput drug screen in 47 multiple myeloma cell lines against the NCATS MIPE library collection: Delta47_JCRB cell viability assay (AID 1918925; further: nearly all actives have a fitted effect of over 45% in size)
Outline: (§1)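 Primary qHTS used for cherry-picking: cells at 500/well, library compounds for 48 h (37C, 5% CO2), luminescent ATP assay.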

[2] = Quantitative High-Throughput drug screen in 47 multiple myeloma cell lines against the NCATS MIPE library collection: EJM_DSMZ cell viability assay (AID 1918926; further: nearly all actives have a fitted effect of over 30% in size)
Outline: as §1

[3] = Quantitative High-Throughput drug screen in 47 multiple myeloma cell lines against the NCATS MIPE library collection: AMO1_DSMZ cell viability assay (AID 1918927; further: nearly all actives have a fitted effect of over 30% in size)
Outline: as §1

[4] = Quantitative High-Throughput drug screen in 47 multiple myeloma cell lines against the NCATS MIPE library collection: ARP1_JJKsccF8 cell viability assay (AID 1918928; further: nearly all actives have a fitted effect of over 40% in size)
Outline: (§2)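 CellTiter-Glo luminescence after 48 h exposure gives viability, scaled between DMSO-only (100%) and media-only (0%) controls. Library compounds are pinned onto 500 myeloma cells per well, incubated at 37C with 5% CO2.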

[5] = Quantitative High-Throughput drug screen in 47 multiple myeloma cell lines against the NCATS MIPE library collection: ARD_JJKsccE7 cell viability assay (AID 1918929)
Outline: as §1

[6] = Quantitative High-Throughput drug screen in 47 multiple myeloma cell lines against the NCATS MIPE library collection: Karpas620_DSMZ cell viability assay (AID 1918959); further: nearly all actives have a fitted effect of over 30% in size
Outline: (§3)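 Relative luminescence from CellTiter-Glo served as the viability signal, referenced to DMSO-treated (100%) and cell-free medium (0%) controls. Treatment lasted 48 hours at 37C with 500 cells per well.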

[7] = Quantitative High-Throughput drug screen in 47 multiple myeloma cell lines against the NCATS MIPE library collection: KMM1_JCRB cell viability assay (AID 1918960); further: nearly all actives have a fitted effect of over 30% in size
Outline: as §2

[8] = Quantitative High-Throughput drug screen in 47 multiple myeloma cell lines against the NCATS MIPE library collection: KHM11_PLB cell viability assay (AID 1918962); further: nearly all actives have a fitted effect of over 35% in size
Outline: as §3

[9] = Quantitative High-Throughput drug screen in 47 multiple myeloma cell lines against the NCATS MIPE library collection: JIM3_ECACC cell viability assay (AID 1918963; further: nearly all actives have a fitted effect of over 35% in size)
Outline: as §3

[10] = Quantitative High-Throughput drug screen in 47 multiple myeloma cell lines against the NCATS MIPE library collection: JIM1_ECACC cell viability assay (AID 1918964)
Outline: as §1

[11] = Quantitative High-Throughput drug screen in 47 multiple myeloma cell lines against the NCATS MIPE library collection: H1112_PLB cell viability assay (AID 1918967; further: nearly all actives have a fitted effect of over 30% in size)
Outline: as §1

[12] = Quantitative High-Throughput drug screen in 47 multiple myeloma cell lines against the NCATS MIPE library collection: Karpas25_ECACC cell viability assay (AID 1918968; further: nearly all actives have a fitted effect of over 35% in size)
Outline: as §1

[13] = Quantitative High-Throughput drug screen in 47 multiple myeloma cell lines against the NCATS MIPE library collection: KMS27_JCRB cell viability assay (AID 1918970); further: nearly all actives have a fitted effect of over 30% in size
Outline: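 Luminescent ATP read-out (CellTiter-Glo, 5 min at room temperature) after 48 h compound exposure of 500 KMS27_JCRB cells per well; DMSO wells define full viability and media-only wells zero.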

[14] = Quantitative High-Throughput drug screen in 47 multiple myeloma cell lines against the NCATS MIPE library collection: KMS12BM_JCRB cell viability assay (AID 1918971); further: nearly all actives have a fitted effect of over 35% in size
Outline: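 qHTS of the MIPE 4.0 collection: 500 myeloma cells/well, 48 h drug exposure at 37C in 5% CO2, then CellTiter-Glo for 5 min at room temperature before luminescence reading.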

[15] = Quantitative High-Throughput drug screen in 47 multiple myeloma cell lines against the NCATS MIPE library collection: KMS12PE_JCRB cell viability assay (AID 1918972); further: nearly all actives have a fitted effect of over 30% in size
Outline: as §3

[16] = Quantitative High-Throughput drug screen in 47 multiple myeloma cell lines against the NCATS MIPE library collection: KMS20_JCRB cell viability assay (AID 1918973); further: nearly all actives have a fitted effect of over 45% in size
Outline: as §1

[17] = Quantitative High-Throughput drug screen in 47 multiple myeloma cell lines against the NCATS MIPE library collection: Karpas417_ECACC cell viability assay (AID 1918961); details: Karpas417 myeloma viability, CellTiter-Glo ATP luminescence, 48 h; viability (% of DMSO): at 45.8 µM (top of the series)
Outline: as §3

[18] = Quantitative High-Throughput drug screen in 47 multiple myeloma cell lines against the NCATS MIPE library collection: INA6_PLB cell viability assay (AID 1918965; further: nearly all actives have a fitted effect of over 55% in size)
Outline: as §3

[19] = Quantitative High-Throughput drug screen in 47 multiple myeloma cell lines against the NCATS MIPE library collection: JJN3_DSMZ cell viability assay (AID 1918966; further: nearly all actives have a fitted effect of over 50% in size)
Outline: as §1

[20] = Quantitative High-Throughput drug screen in 47 multiple myeloma cell lines against the NCATS MIPE library collection: KMS21BM_JCRB cell viability assay (AID 1918974); details: ATP luminescence, 48 h; viability: at 45.8 µM (top of the series) unless noted
Outline: as §1

Measured: Potency
Potency means the concentration at half of the fitted maximal effect.

Cc1cnc(Nc2ccc(F)cc2Cl)nc1-c1c[nH]c(C(=O)N[C@H](CO)c2cccc(Cl)c2)c1
active: [1] 7.43 µM | [2] 23.5 µM | [3] 4.18 µM | [4] 23.5 µM | [5] 14.8 µM | [6] 1.05 µM | [7] 7.43 µM | [8] 0.526 µM | [9] 16.6 µM | [10] 7.43 µM | [11] 16.6 µM | [12] 14.8 µM | [13] 6.62 µM | [14] 23.5 µM | [15] 10.5 µM | [16] 3.32 µM

C1=CCOCc2cc(ccc2OCCN2CCCC2)Nc2nccc(n2)-c2cccc(c2)OCC1
active: [1] 2.35 µM | [2] 2.64 µM | [3] 3.32 µM | [4] 1.66 µM | [6] 2.09 µM | [7] 1.87 µM | [17] 1.66 µM | [8] 1.66 µM | [9] 2.64 µM | [10] 0.743 µM | [18] 1.48 µM | [19] 4.18 µM | [11] 5.26 µM | [12] 1.66 µM | [14] 7.43 µM | [16] 2.35 µM

CCn1nnc2c(N3CCOCC3)nc(-c3ccc(NC(=O)Nc4ccc(C(=O)N5CCN(C)CC5)cc4)cc3)nc21
active: [1] 0.0132 µM | [2] 0.469 µM | [3] 0.0526 µM | [4] 0.0662 µM | [5] 0.0372 µM | [8] 0.0059 µM | [9] 0.0235 µM | [18] 0.0053 µM | [19] 0.0187 µM | [12] 0.0083 µM | [14] 0.0059 µM | [15] 0.0469 µM | [16] 0.0235 µM

Cc1ccc(C(=O)Nc2cccc(C(F)(F)F)c2)cc1-c1ccc2nc(NCCN3CCOCC3)ncc2c1
active: [1] 13.2 µM | [2] 16.6 µM | [3] 3.72 µM | [4] 8.33 µM | [5] 2.64 µM | [6] 2.64 µM | [17] 1.18 µM | [8] 0.743 µM | [9] 13.2 µM | [10] 1.05 µM | [18] 3.32 µM | [19] 16.6 µM | [11] 14.8 µM | [13] 2.96 µM | [14] 8.33 µM | [15] 2.64 µM | [16] 1.66 µM | [20] 1.66 µM

CN(C)CC=CC(=O)Nc1cc2c(Nc3ccc(F)c(Cl)c3)ncnc2cc1O[C@H]1CCOC1
active: [1] 3.72 µM | [2] 16.6 µM | [3] 0.935 µM | [4] 18.7 µM | [5] 5.26 µM | [6] 2.64 µM | [7] 3.72 µM | [8] 7.43 µM | [9] 8.33 µM | [10] 2.96 µM | [18] 2.09 µM | [19] 4.69 µM | [11] 5.9 µM | [12] 1.32 µM | [13] 2.64 µM | [14] 16.6 µM | [15] 1.18 µM | [16] 2.09 µM | [20] 0.166 µM

Cn1cc(-c2[nH]c3cc(NC(=O)[C@H](N)C4CCCCC4)cc4c3c2C=NNC4=O)cn1
active: [1] 0.935 µM | [2] 0.526 µM | [3] 2.96 µM | [4] 7.43 µM | [5] 4.69 µM | [7] 0.526 µM | [8] 1.48 µM | [9] 5.26 µM | [10] 0.296 µM | [19] 0.662 µM | [11] 0.935 µM | [12] 0.935 µM | [13] 0.148 µM | [14] 1.05 µM | [15] 1.18 µM | [16] 0.935 µM | [20] 0.166 µM

Cc1[nH]nc2ccc(-c3cncc(OC[C@@H](N)Cc4ccccc4)c3)cc12
active: [1] 0.526 µM | [2] 1.87 µM | [3] 0.935 µM | [4] 4.69 µM | [5] 2.09 µM | [6] 2.09 µM | [7] 1.32 µM | [8] 0.235 µM | [9] 2.09 µM | [10] 1.87 µM | [18] 0.935 µM | [19] 1.18 µM | [11] 1.87 µM | [12] 2.96 µM | [13] 2.09 µM | [14] 4.18 µM | [15] 0.833 µM | [16] 1.18 µM | [20] 0.935 µM

O=C(Nc1ncc(-c2cc(C(F)F)nn2-c2c(Cl)cccc2Cl)s1)C1CC1
active: [1] 0.332 µM | [2] 0.209 µM | [3] 0.235 µM | [4] 0.418 µM | [5] 0.296 µM | [7] 0.264 µM | [8] 0.935 µM | [9] 0.264 µM | [10] 0.166 µM | [18] 0.296 µM | [19] 1.32 µM | [11] 0.469 µM | [13] 0.0833 µM | [14] 1.05 µM | [15] 0.372 µM | [16] 0.469 µM

Nc1cc(C(F)(F)F)c(-c2cc(N3CCOCC3)nc(N3CCOCC3)n2)cn1
active: [1] 0.296 µM | [2] 5.9 µM | [3] 0.105 µM | [4] 0.209 µM | [5] 0.187 µM | [6] 0.235 µM | [7] 0.372 µM | [8] 1.05 µM | [9] 0.743 µM | [10] 0.0469 µM | [18] 1.32 µM | [19] 3.72 µM | [11] 0.743 µM | [13] 0.209 µM | [14] 1.05 µM | [15] 0.418 µM | [16] 1.18 µM | [20] 0.418 µM
